# Reference: the supplement of paper PMC10849652
# About 8,800 targets were measured; listed, in parts, are those with a hit and a random draw of the rest. About 0.5% of all pairs of compound and target were hits. Values without a mark were called inactive.
# Columns and labels:
# Assay in all cases: log2 fold change, soluble protein after heating vs DMSO (PISA); higher = thermal stabilisation; K562 lysate, 10 uM; active = over 0.2 and 3.5 SD of the protein, either way, in both replicates (recomputed)
# [1] = compound: CS(=O)(=O)CCNCc1ccc(-c2ccc3ncnc(Nc4ccc(OCc5cccc(F)c5)c(Cl)c4)c3c2)o1 [lapatinib]
# Summary of the method: (§1)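 The values are log-two fold changes in thermal stability compared with solvent controls and come from duplicates. They were obtained by TMTpro 16plex LC-MS/MS, with channel sums equalised, on the supernatant after 21,000xg for 90 min. That supernatant came from crude K562 extract at 1 mg/mL protein treated with 10 μM compound for 30 min, heated for 3 min across 48°C-58°C, pooled and brought to 0.5% NP-40 at 4°C.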
# [2] = compound: CS(=O)(=O)N1CCN(Cc2cc3nc(-c4cccc5[nH]ncc45)nc(N4CCOCC4)c3s2)CC1 [pictilisib]
# Summary of the method: as §1
# [3] = compound: C[C@@H](Oc1cc(-c2cnn(C3CCNCC3)c2)cnc1N)c1c(Cl)ccc(F)c1Cl [crizotinib]
# Summary of the method: as §1
# [4] = compound: C[C@H](C1=CC=C(C=C1)C(=O)NC2=C3C=CNC3=NC=C2)N
# Summary of the method: as §1
# [5] = compound: C[C@H](Nc1ncnc2nc[nH]c12)c1cc2cccc(Cl)c2c(=O)n1-c1ccccc1 [duvelisib]
# Summary of the method: as §1
# [6] = compound: Cc1cc(Nc2cc(CN3CCOCC3)c3nc(C)c(Cc4ccc(Cl)cc4F)n3n2)n[nH]1 [gandotinib]
# Summary of the method: as §1
# [7] = compound: Cc1cc(Nc2cc(N3CCN(C)CC3)nc(Sc3ccc(NC(=O)C4CC4)cc3)n2)n[nH]1 [tozasertib]
# Summary of the method: as §1
# [8] = compound: Cc1ccc(-n2nc(C(C)(C)C)cc2NC(=O)Nc2ccc(OCCN3CCOCC3)c3ccccc23)cc1 [doramapimod]
# Summary of the method: as §1
# [9] = compound: Cc1ccc(NC(=O)c2ccc(CN3CC[C@H](N(C)C)C3)c(C(F)(F)F)c2)cc1Nc1nccc(-c2cncnc2)n1 [bafetinib]
# Summary of the method: as §1
# [10] = compound: Cc1cccc(CC(=O)N2CCc3c2ccc(-c2cn(C)c4ncnc(N)c24)c3F)n1
# Summary of the method: as §1
# [11] = compound: Cc1cn(-c2cc(NC(=O)c3ccc(C)c(Nc4nccc(-c5cccnc5)n4)c3)cc(C(F)(F)F)c2)cn1 [nilotinib]
# Summary of the method: as §1
# [12] = compound: Cc1nc(Nc2n[nH]c3c2CN(C(=O)N[C@H](CN(C)C)c2ccccc2)C3(C)C)c2sccc2n1
# Summary of the method: as §1
# [13] = compound: Cc1nc(Nc2ncc(C(=O)Nc3c(C)cccc3Cl)s2)cc(N2CCN(CCO)CC2)n1 [dasatinib]
# Summary of the method: as §1
# [14] = compound: Cc1ncc(-c2ccnc(Nc3ccc(S(C)(=O)=O)cc3)n2)n1C(C)C
# Summary of the method: as §1
# [15] = compound: Cn1cc(-c2ccc3c(c2)CCN3C(=O)Cc2cccc(C(F)(F)F)c2)c2c(N)ncnc21
# Summary of the method: as §1
# [16] = compound: Cn1cc(CNCC2CCN(c3ncc(C(=O)NO)cn3)CC2)c2ccccc21 [quisinostat]
# Summary of the method: as §1
# [17] = compound: Cn1cncc1[C@@](N)(c1ccc(Cl)cc1)c1ccc2c(c1)c(-c1cccc(Cl)c1)cc(=O)n2C [tipifarnib]
# Summary of the method: as §1
# [18] = compound: NC(=O)Nc1cc(-c2cccc(F)c2)sc1C(=O)N[C@H]1CCCNC1
# Summary of the method: as §1
# [19] = compound: NC(=O)c1cnc(N[C@@H]2CCCC[C@@H]2N)nc1Nc1cccc(-n2nccn2)c1
# Summary of the method: as §1
# [20] = compound: NC1(c2ccc(-c3nc4ccn5c(=O)[nH]nc5c4cc3-c3ccccc3)cc2)CCC1
# Summary of the method: as §1
# Chain of UniProt Q99729 (Q99729 whole entry, looked up): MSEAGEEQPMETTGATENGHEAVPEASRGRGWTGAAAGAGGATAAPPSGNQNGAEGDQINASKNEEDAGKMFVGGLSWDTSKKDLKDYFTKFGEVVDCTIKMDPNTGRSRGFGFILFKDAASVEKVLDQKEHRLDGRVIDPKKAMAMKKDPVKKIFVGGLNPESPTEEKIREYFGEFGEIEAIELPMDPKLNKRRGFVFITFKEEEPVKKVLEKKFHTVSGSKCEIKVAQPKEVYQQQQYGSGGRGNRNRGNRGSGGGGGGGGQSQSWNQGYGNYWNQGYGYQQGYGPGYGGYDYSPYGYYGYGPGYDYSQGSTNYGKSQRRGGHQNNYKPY
# Chain of UniProt Q8TDG4 (Q8TDG4 whole entry, looked up): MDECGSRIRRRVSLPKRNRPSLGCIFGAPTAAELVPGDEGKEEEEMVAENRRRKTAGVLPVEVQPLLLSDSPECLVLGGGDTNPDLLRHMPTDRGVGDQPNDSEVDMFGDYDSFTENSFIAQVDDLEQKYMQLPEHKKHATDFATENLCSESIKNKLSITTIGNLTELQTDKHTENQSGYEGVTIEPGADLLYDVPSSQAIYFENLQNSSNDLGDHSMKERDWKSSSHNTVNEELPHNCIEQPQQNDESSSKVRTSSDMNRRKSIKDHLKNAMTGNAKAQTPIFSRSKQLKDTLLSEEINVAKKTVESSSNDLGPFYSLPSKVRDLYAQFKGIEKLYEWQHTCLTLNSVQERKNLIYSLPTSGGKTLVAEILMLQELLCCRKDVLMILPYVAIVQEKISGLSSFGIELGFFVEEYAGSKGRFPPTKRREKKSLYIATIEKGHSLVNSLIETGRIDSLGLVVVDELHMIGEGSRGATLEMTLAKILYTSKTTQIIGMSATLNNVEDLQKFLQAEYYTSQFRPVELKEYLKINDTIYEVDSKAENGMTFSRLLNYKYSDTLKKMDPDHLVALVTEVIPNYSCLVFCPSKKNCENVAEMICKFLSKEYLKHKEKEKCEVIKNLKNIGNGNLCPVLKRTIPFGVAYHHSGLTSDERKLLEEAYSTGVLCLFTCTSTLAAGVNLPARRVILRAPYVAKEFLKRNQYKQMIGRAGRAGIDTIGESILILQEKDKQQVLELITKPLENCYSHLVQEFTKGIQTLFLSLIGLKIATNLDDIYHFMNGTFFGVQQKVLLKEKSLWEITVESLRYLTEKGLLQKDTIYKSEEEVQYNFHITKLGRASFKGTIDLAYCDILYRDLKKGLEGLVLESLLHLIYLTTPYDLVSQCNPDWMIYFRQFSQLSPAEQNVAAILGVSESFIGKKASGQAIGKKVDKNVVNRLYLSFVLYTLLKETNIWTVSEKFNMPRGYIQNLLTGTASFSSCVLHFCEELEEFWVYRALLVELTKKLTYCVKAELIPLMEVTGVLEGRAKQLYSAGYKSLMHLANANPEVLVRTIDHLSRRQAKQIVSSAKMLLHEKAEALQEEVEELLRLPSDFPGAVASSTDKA
# Chain of UniProt O14979 (O14979 whole entry, looked up): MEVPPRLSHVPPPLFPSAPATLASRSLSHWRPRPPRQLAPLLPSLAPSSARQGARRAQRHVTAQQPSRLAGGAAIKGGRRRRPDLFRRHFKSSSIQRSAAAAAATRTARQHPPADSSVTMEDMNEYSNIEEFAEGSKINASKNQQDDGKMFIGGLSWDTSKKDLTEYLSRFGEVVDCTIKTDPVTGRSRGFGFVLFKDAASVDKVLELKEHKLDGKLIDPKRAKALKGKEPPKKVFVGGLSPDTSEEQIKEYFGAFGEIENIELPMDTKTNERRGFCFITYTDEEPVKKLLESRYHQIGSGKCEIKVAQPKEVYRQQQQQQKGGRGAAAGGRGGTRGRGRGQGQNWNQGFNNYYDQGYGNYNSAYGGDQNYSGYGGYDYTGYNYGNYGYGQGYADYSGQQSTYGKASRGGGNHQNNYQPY
# Chain of UniProt Q6NT76 (Q6NT76 whole entry, looked up): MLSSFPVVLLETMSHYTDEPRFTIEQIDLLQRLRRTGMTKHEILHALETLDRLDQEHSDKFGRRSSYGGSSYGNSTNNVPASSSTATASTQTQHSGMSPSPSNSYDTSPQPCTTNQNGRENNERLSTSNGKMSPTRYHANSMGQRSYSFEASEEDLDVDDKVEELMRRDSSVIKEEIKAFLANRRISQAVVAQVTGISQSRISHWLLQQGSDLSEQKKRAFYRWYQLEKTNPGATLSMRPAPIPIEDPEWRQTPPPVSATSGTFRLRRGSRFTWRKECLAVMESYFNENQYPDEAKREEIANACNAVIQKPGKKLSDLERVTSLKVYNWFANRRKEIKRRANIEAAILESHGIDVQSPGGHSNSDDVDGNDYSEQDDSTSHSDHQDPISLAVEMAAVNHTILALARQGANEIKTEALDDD
# Chain of UniProt P15260 (P15260 whole entry, looked up): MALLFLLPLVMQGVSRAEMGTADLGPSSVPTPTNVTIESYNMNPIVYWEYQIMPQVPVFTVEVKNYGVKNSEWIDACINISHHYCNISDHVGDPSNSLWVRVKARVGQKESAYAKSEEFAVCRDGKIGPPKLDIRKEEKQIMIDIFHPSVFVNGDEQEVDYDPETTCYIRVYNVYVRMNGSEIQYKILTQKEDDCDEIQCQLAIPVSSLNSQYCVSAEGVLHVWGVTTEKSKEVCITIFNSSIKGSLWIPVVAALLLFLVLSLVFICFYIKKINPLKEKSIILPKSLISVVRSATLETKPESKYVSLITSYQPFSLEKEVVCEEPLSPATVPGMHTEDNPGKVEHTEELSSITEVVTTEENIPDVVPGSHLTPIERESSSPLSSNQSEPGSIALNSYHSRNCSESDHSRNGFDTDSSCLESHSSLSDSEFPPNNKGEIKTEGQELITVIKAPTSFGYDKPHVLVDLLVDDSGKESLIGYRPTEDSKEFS
# Chain of UniProt P15104 (P15104 whole entry, looked up): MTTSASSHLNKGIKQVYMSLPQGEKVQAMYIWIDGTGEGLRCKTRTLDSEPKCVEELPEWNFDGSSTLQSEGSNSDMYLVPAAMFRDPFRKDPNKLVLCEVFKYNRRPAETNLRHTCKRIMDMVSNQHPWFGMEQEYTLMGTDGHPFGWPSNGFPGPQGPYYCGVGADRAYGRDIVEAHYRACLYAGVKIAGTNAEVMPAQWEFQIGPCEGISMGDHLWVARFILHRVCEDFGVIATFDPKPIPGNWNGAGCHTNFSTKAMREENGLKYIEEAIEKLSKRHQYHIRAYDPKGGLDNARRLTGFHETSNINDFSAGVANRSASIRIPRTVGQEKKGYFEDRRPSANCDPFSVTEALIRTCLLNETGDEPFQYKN
# Chain of UniProt Q9NVR2 (Q9NVR2 whole entry, looked up): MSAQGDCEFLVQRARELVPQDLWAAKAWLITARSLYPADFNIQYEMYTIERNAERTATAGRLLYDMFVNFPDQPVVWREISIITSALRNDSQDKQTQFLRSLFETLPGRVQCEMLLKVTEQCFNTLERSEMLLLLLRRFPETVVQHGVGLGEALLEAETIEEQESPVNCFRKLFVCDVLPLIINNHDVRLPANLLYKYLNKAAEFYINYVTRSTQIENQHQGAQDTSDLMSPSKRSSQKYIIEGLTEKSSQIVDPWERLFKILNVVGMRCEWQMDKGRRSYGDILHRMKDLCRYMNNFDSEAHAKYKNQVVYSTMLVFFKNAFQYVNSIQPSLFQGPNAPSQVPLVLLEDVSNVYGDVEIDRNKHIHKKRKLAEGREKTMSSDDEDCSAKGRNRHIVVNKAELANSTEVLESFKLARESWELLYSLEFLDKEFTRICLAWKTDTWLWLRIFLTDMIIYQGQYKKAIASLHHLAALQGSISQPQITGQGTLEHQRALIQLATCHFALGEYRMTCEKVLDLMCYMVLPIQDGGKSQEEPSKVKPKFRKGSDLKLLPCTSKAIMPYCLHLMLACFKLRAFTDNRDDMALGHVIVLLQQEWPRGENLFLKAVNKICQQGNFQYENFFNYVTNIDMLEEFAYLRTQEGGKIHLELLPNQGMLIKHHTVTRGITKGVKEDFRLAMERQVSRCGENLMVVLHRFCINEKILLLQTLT
# Chain of UniProt P12081 (P12081 whole entry, looked up): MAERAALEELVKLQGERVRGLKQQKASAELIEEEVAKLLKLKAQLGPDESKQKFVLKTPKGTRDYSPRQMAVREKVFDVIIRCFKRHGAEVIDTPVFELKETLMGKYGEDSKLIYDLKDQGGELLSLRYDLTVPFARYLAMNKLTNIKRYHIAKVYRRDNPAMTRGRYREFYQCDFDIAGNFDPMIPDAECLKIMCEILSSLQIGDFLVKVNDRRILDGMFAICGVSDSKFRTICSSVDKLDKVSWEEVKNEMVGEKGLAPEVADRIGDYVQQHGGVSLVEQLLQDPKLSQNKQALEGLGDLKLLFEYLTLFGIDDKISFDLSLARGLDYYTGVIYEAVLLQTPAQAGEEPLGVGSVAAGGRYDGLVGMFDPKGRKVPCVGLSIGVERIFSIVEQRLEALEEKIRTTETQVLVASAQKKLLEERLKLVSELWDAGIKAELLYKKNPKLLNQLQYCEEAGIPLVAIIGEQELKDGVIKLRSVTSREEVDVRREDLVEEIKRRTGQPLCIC
# Chain of UniProt Q8NC54 (Q8NC54 whole entry, looked up): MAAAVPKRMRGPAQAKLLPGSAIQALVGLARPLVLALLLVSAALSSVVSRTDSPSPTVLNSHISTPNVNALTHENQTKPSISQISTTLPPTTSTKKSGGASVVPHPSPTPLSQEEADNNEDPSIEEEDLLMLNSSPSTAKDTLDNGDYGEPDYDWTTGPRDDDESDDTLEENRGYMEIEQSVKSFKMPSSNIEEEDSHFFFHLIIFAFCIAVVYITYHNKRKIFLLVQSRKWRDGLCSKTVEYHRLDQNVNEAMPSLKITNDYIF
# Chain of UniProt Q9P2X3 (Q9P2X3 whole entry, looked up): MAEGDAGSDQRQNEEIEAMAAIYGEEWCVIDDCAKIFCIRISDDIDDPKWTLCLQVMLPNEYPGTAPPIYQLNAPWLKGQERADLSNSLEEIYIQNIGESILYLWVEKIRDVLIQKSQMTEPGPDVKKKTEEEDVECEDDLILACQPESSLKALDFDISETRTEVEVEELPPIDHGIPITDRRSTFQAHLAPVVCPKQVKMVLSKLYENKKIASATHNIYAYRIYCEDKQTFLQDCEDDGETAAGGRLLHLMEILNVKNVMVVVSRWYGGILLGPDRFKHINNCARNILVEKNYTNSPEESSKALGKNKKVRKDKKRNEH
Target,log2 fold change [1],log2 fold change [2],log2 fold change [3],log2 fold change [4],log2 fold change [5],log2 fold change [6],log2 fold change [7],log2 fold change [8],log2 fold change [9],log2 fold change [10],log2 fold change [11],log2 fold change [12],log2 fold change [13],log2 fold change [14],log2 fold change [15],log2 fold change [16],log2 fold change [17],log2 fold change [18],log2 fold change [19],log2 fold change [20]
HNRNPDL (UniProt O14979),0.04,-0.002,-0.005,0.016,0.04,-0.025,-0.056,0.104,0.072,-0.035,-0.208,0.036,0.016,-0.018,-0.005,0.074,-0.002,-0.062,-0.008,0.004
HMBOX1 isoform 5 (UniProt Q6NT76),0.254 (active),-0.097,0.023,0,0.021,0.052,0.035,-0.013,0.112,0.129,0.186,-0.038,-0.034,0.078,0.024,-0.008,0.077,0.001,0.041,-0.055
IMPDH2 (UniProt P12268),0.027,0.043,-0.007,-0.011,-0.012,-0.04,-0.017,0.029,0.041,0.012,0,-0.009,-0.036,-0.009,0.004,-0.073,0.029,0.006,-0.016,0.031
IFNGR1 (UniProt P15260),-0.076,0.153,-0.008,-0.497,0.196,0.263,-0.001,-0.034,-0.144,0.378,0.227,-0.068,-0.018,0.133,-0.125,0.047,-0.08,0.013,0.084,-0.101
KDM5C (UniProt P41229),-0.085,-0.071,-0.043,0.034,-0.001,-0.135,0.016,0.04,-0.061,0.001,-0.021,-0.005,-0.032,0.022,0.033,-0.084,0.037,0.032,-0.037,-0.032
HARS (UniProt P12081),0.008,0.01,-0.009,0.028,0.014,-0.052,0.006,0.003,0.015,-0.01,0.031,0.003,-0.006,-0.015,0.008,-0.021,0.019,-0.019,0.005,0.021
KCT2 (UniProt Q8NC54),-0.005,-0.018,0.048,-0.331 (active),0.018,0.277 (active),0.005,-0.028,-0.023,0.099,-0.034,0.008,0.025,-0.025,0.043,0.031,0.001,0.024,0.051,0.005
IMPDH2 (UniProt H0Y4R1),0.074,-0.133,0.19,-0.056,0.011,0.16,-0.028,0.028,0.022,0.065,0.106,-0.012,0.004,0.014,-0.066,-0.153,-0.09,0.02,-0.01,–
GLUD2 (UniProt P49448),-0.009,0.144,-0.097,-0.004,0.001,0.099,0.03,-0.028,0.049,0.024,0.053,-0.067,0.013,-0.003,-0.017,0.039,0.047,0.015,0.012,-0.004
GNB1 (UniProt P62873),0.054,-0.022,-0.106,-0.114,0.003,0.04,-0.023,0.079,0.123,0.04,0.075,0.057,-0.078,0.098,-0.029,0.107,0.019,-0.137,-0.027,-0.018
INTS10 (UniProt Q9NVR2),0.097,-0.093,-0.04,0.027,-0.09,-0.168,0.011,0.026,-0.052,0,-0.01,-0.025,-0.054,-0.024,0.109,-0.034,-0.021,0.011,0.039,0.028
GLUL (UniProt P15104),0.04,0.015,0.066,0.213 (active),0.019,-0.093,-0.026,0.014,0.013,-0.147,-0.008,-0.012,0.054,-0.026,-0.002,0.071,0.027,-0.032,0.009,-0.003
IMPACT (UniProt Q9P2X3),0.012,0.044,0.083,0.077,-0.015,0.065,0.026,-0.044,-0.098,-0.096,0.087,-0.066,0.013,-0.687 (active),0.04,-0.103,-0.13,0.11,0.071,0.087
GSK3B isoform 2 (UniProt P49841),-0.083,0.191,0.003,0.018,-0.02,0.59,-0.078,0.03,-0.041,-0.06,-0.06,0.576,-0.023,0.64 (active),-0.028,-0.084,0.003,0,0.061,-0.039
HELQ (UniProt Q8TDG4),0.002,-0.009,-0.011,-0.014,0.025,0.012,-0.01,0.042,-0.109,-0.033,-0.486 (active),-0.433 (active),0.021,0.051,-0.028,-0.024,0.033,-0.013,0.122,0.009
HNRNPAB isoform 3 (UniProt Q99729),0.007,0.01,0.04,-0.068,-0.009,0.019,-0.02,-0.058,-0.002,0.033,-0.012,0.026,0.022,0.024,-0.028,0.026,0.006,0,-0.005,0.012
